As usually defined, the AC50 is the midpoint of the concentration-response curve, whichever way the signal moves.

The values below come from PubChem BioAssay (EPA / NIEHS).

Several values for one entry are separate records, joined by “and”; a condition that tells them apart may be missing. Equal values may be shown once. A structure can be active in one record and inactive in another. Activity calls are given as the source filed them. The calls were made as follows: active = hit-call score of the fitted dose curve at least 0.9, where 1 is the maximum; inactive = score below 0.9.

Experiment [1] in a line: BSK_MyoF_SRB: Viability Assessment in the BioMAP Diversity Plus: MyoF Assay (AID 2284267).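 Also: total protein by SRB absorbance in parallel cultures as cytotoxicity measure; cells assessed 24 h after compound addition.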 As to conditions: primary human lung fibroblasts. The procedure, abridged: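 Lung fibroblast cultures, 24 h post-dose; fix 10% TCA, stain 0.1% SRB, read 560 nm. Signal = total protein as cytotoxicity measure; fitted relative to DMSO negative control.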
Read-out in experiment [2]: Matrix Metallopeptidase 1 (MMP1), MMP1 (gene 4312)
Briefly: BSK_MyoF_MMP1: BioMAP Diversity Plus: MyoF Assay for Matrix Metallopeptidase 1 (MMP1) Biomarker Activity (AID 2284268). As to conditions: primary human lung fibroblasts. The procedure, abridged:
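MMP1 measured by ELISA 24 h after dosing primary human lung fibroblasts; cytotoxicity checked in parallel cultures by sulforhodamine B total-protein staining read at 560 nm.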

Read-out in experiment [3]: TIMP metallopeptidase inhibitor 1 (TIMP1), TIMP1 (gene 7076)
Briefly: BSK_MyoF_TIMP1: BioMAP Diversity Plus: MyoF Assay for TIMP metallopeptidase inhibitor 1 (TIMP1) Biomarker Activity (AID 2284269). Particulars: primary human lung fibroblasts. In short, it runs like this: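 ELISA read-out of TIMP-1 from primary human lung fibroblast cultures 24 h after compound dosing; gain of signal relative to DMSO vehicle baseline defines activity.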

Read-out in experiment [4]: Matrix Metallopeptidase 1 (MMP1), MMP1 (gene 4312)
Briefly: BSK_BF4T_MMP1: BioMAP Diversity Plus: BF4T Assay for Matrix Metallopeptidase 1 (MMP1) Biomarker Activity (AID 2284270). Particulars: primary human bronchial epithelial cells with fibroblasts. In short, it runs like this: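 MMP-1 quantified by ELISA in primary human bronchial epithelial/dermal fibroblast co-cultures, 24 hours post-dosing, with DMSO as baseline; parallel sulforhodamine B staining (560 nm) tracks overt cytotoxicity.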

Read-out in experiment [5]: Matrix Metallopeptidase 3 (MMP3), MMP3 (gene 4314)
Put plainly: BSK_BF4T_MMP3: BioMAP Diversity Plus: BF4T Assay for Matrix Metallopeptidase 3 (MMP3) Biomarker Activity (AID 2284271). Particulars: primary human bronchial epithelial cells with fibroblasts. In short, it runs like this: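 MMP-3 level read by ELISA after 24 h chemical exposure of bronchial epithelial cell/dermal fibroblast co-cultures, fitted upward relative to DMSO. Parallel cultures stained with 0.1% SRB after TCA fixation gauge overt cytotoxicity.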

Read-out in experiment [6]: Plasminogen Activator Inhibitor-1 (PAI1), SERPINE1 (gene 5054)
Briefly: BSK_BF4T_PAI1: BioMAP Diversity Plus: BF4T Assay for Plasminogen Activator Inhibitor-1 (PAI1) Biomarker Activity (AID 2284273). Particulars: primary human bronchial epithelial cells with fibroblasts. The procedure, abridged: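 PAI-1 levels quantified by ELISA 24 h post-dosing in bronchial epithelial cell plus dermal fibroblast cultures. Signal gain referenced to DMSO baseline. Sulforhodamine B total-protein staining of parallel wells checked cytotoxicity.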

Experiment [7] is described as follows: BSK_BF4T_SRB: Viability Assessment in the BioMAP Diversity Plus: BF4T Assay (AID 2284274).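 As to AC50: measured 24 h after compound addition.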 As to conditions: primary human bronchial epithelial cells with fibroblasts. The procedure, abridged:
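Cytotoxicity measured as total protein: cells fixed with 10% TCA, stained with 0.1% SRB, read at 560 nm. Bronchial epithelial/dermal fibroblast co-culture, 24 h after dosing, with positive-direction fitting relative to DMSO.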

Read-out in experiment [8]: Matrix Metallopeptidase 9 (MMP9), MMP9 (gene 4318)
Briefly: BSK_BF4T_MMP9: BioMAP Diversity Plus: BF4T Assay for Matrix Metallopeptidase 9 (MMP9) Biomarker Activity (AID 2284276). As to conditions: primary human bronchial epithelial cells with fibroblasts. In short, it runs like this: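 MMP-9 levels were measured by ELISA after 24 h exposure of bronchial epithelial cell/dermal fibroblast co-cultures, with DMSO as baseline. Parallel cultures were stained with 0.1% SRB after TCA fixation, read at 560 nm, to flag overt cytotoxicity.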

Read-out in experiment [9]: Interleukin-8 (IL8), CXCL8 (gene 3576)
Put plainly: BSK_IMphg_IL8: BioMAP Diversity Plus: IMphg Assay for Interleukin-8 (IL8) Biomarker Activity (AID 2284277). Particulars: primary human endothelial cells with macrophages. In short, it runs like this: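 IL-8 levels were measured by ELISA 24 h after dosing in primary human venular endothelial cell–macrophage cultures, referenced to DMSO; parallel SRB staining monitored overt cytotoxicity.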

Read-out in experiment [10]: Intercellular Adhesion Molecule 1 (ICAM1), ICAM1 (gene 3383)
Put plainly: BSK_BE3C_ICAM1: BioMAP Diversity Plus: BE3C Assay for Intercellular Adhesion Molecule 1 (ICAM1) Biomarker Activity (AID 2284278).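 As to outcome: cell-surface ICAM-1 protein level quantified by ELISA.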 As to conditions: primary human bronchial epithelial cells. The procedure, abridged: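 ELISA read-out of ICAM-1 on human lung bronchial epithelial primary cells, 24 h post-dosing; positive-direction curve fit, DMSO = baseline. SRB total-protein staining of parallel cultures flagged overt cytotoxicity.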

Read-out in experiment [11]: Interferon-inducible T-cell alpha chemoattractant (ITAC), CXCL11 (gene 6373)
Put plainly: BSK_BE3C_ITAC: BioMAP Diversity Plus: BE3C Assay for Interferon-inducible T-cell alpha chemoattractant (ITAC) Biomarker Activity (AID 2284279). As to conditions: primary human bronchial epithelial cells. The procedure, abridged: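 ELISA read-out of I-TAC after 24 h chemical dosing of human lung primary bronchial epithelial cells; gain-of-signal fit vs DMSO baseline. Parallel SRB total-protein staining (0.1% SRB, 10% TCA fixation, 560 nm) assessed cytotoxicity.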

Read-out in experiment [12]: Interleukin-8 (IL8), CXCL8 (gene 3576)
Briefly: BSK_BE3C_IL8: BioMAP Diversity Plus: BE3C Assay for Interleukin-8 (IL8) Biomarker Activity (AID 2284280). Particulars: primary human bronchial epithelial cells. In short, it runs like this:
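Primary human bronchial epithelial cells (BE3C system) were exposed to test chemical for 24 h, and IL-8 levels were then measured by ELISA. Activity was fitted in the positive (gain-of-signal) direction against a DMSO negative-control baseline.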

Read-out in experiment [13]: Epidermal growth factor receptor (EGFR), EGFR (gene 1956)
Briefly: BSK_BE3C_EGFR: BioMAP Diversity Plus: BE3C Assay for Epidermal growth factor receptor (EGFR) Biomarker Activity (AID 2284281). Particulars: primary human bronchial epithelial cells. In short, it runs like this: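 Human primary bronchial epithelial cells were exposed to compound for 24 h, and cell-surface EGFR was then quantified by ELISA. Activity was fitted in the positive direction against the DMSO vehicle baseline.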

Read-out in experiment [14]: KRT18 (gene 3875)
Briefly: BSK_BE3C_Keratin818: BioMAP Diversity Plus: BE3C Assay for Keratin 818 Biomarker Activity (AID 2284282). Particulars: primary human bronchial epithelial cells. In short, it runs like this: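 ELISA read-out of Keratin 8/18 in BE3C human bronchial epithelial cultures, 24 h post-dosing; positive-direction fit vs DMSO baseline.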

Read-out in experiment [15]: Matrix Metallopeptidase 9 (MMP9), MMP9 (gene 4318)
Briefly: BSK_BE3C_MMP9: BioMAP Diversity Plus: BE3C Assay for Matrix Metallopeptidase 9 (MMP9) Biomarker Activity (AID 2284283). As to conditions: primary human bronchial epithelial cells. In short, it runs like this:
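Cells were dosed, incubated 24 h, then assayed for MMP-9 by ELISA; activity was fitted upward against DMSO. The system used human lung primary bronchial epithelial cells, with SRB total-protein staining run alongside for cytotoxicity.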

Read-out in experiment [16]: Plasminogen activator inhibitor-1 (PAI1), SERPINE1 (gene 5054)
Put plainly: BSK_CASM3C_PAI1: BioMAP Diversity Plus: CASM3C Assay for Plasminogen activator inhibitor-1 (PAI1) Biomarker Activity (AID 2284284). Particulars: primary human coronary artery smooth muscle cells.

Read-out in experiment [17]: Monocyte Chemoattractant Protein-1 (MCP1), CCL2 (gene 6347)
Put plainly: BSK_hDFCGF_MCP1: BioMAP Diversity Plus: hDFCGF Assay for Monocyte Chemoattractant Protein-1 (MCP1) Biomarker Activity (AID 2284285). As to conditions: primary human foreskin fibroblasts. The procedure, abridged: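 MCP-1 ELISA readout was taken 24 hours after dosing primary human dermal fibroblasts in the hDFCGF system, with DMSO as baseline. Parallel sulforhodamine B staining of total protein tracked overt cytotoxicity.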

Read-out in experiment [18]: Vascular cell adhesion molecule 1 (VCAM1), VCAM1 (gene 7412)
Put plainly: BSK_IMphg_VCAM1: BioMAP Diversity Plus: IMphg Assay for Vascular cell adhesion molecule 1 (VCAM1) Biomarker Activity (AID 2284286). As to conditions: primary human endothelial cells with macrophages. The procedure, abridged:
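ELISA read-out of VCAM-1 on venular endothelial cell/macrophage co-cultures at 24 h post-treatment, with DMSO as baseline and positive-direction fitting. Parallel sulforhodamine B total-protein staining (560 nm) served as the overt cytotoxicity measure.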

As to `CC(C)(C)C(=O)CC(=O)C(F)(F)C(F)(F)C(F)(F)F`, the result in experiment [1], in experiment [2], in experiment [3], in [4], in [5] and in [6] was inactive. The outcome in experiment [7], in experiment [8], in [9], in [10], in [11] and in experiment [12] was inactive. The outcome in experiment [13], in experiment [14], in experiment [15], in experiment [16], in [17] and in [18] was inactive.

Consider `OCC(F)(F)C(F)(F)C(F)(F)C(F)(F)C(F)(F)C(F)F`, for which the result in experiment [1], in experiment [2], in experiment [3], in [4], in experiment [5] and in experiment [6] was inactive. Moreover, the result in experiment [7], in [9], in experiment [10], in [11], in experiment [12] and in experiment [13] was inactive. Also, the outcome in experiment [14], in experiment [15], in experiment [16], in [17] and in experiment [18] was inactive.

Regarding `OCCCC(F)(F)C(F)(F)C(F)(F)C(F)(F)C(F)(F)C(F)(F)C(F)(F)F`, the concentration at half-maximal activity (AC50) in [1] is 44.8 µM (active) and 56.2 µM (active); in [2], 48 µM (active); in [3], 54.9 µM (active) and 47.5 µM (active); in experiment [5] it was 57.5 µM (active) and 32.4 µM (active); in [6] it was 47.5 µM (active) and 39.4 µM (active); in experiment [7] it was 51 µM (active) and 53.6 µM (active). The concentration at half-maximal activity (AC50) in [9] is 47.5 µM (active); in experiment [10] it was 53.8 µM (active) and 51.3 µM (active); in [11], 45.9 µM (active) and 46.9 µM (active); in experiment [12], 37.1 µM (active) and 43 µM (active); in experiment [13] it was 20.4 µM (active) and 47.3 µM (active); in experiment [14], 50.6 µM (active) and 48.5 µM (active). Further, the AC50 is 47.3 µM (active) and 55.3 µM (active) in experiment [15]; 45.3 µM (active) and 48.2 µM (active) in experiment [16]; 16.1 µM (active) and 17.6 µM (active) in experiment [17]; 54.6 µM (active) in experiment [18]. Further, the result in experiment [2], in experiment [9] and in [18] was inactive.
